Source: PubChem BioAssay AID1465 (SRMLSC, 2008)
Among all 220,000 compounds or so, about 160 (0.073%) were called active. The list is a sample of the results. Potency and affinity values are given separately. Unmarked numbers belong to inactive results.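 The calls were made as follows: active = fold induction of absorbance versus untreated yeast above a set limit, then at least 30% activation at any dose in follow-up; inconclusive = repeats straddling the limit, or above it without dose testing; inactive = fold induction below the set limit.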

Assay: mitochondrial function rescue without frataxin homolog – Friedreich's ataxia, plus single-dose screen, dose response (AID 1465)
Conditions: S. cerevisiae Yfh1-off respiration, WST-1 reduction, 72 h; at 50 µM; stronger effect = higher value

| Compound | fold induction |
| --- | --- |
| CCOC(=O)C1=C(Cc2ccc(Cl)cc2)C(=O)c2ccccc2C1=O | 1.27 |
| CCOC(=O)C1=C(Cc2ccc(C)cc2)C(=O)c2ccccc2C1=O | 1.29 |
| CCNS(=O)(=O)c1ccc(NC(=O)Nc2ccccc2OC)cc1 | 1.1 |
| Cc1nc2c(C)cccn2c1/C(O)=C1\C(=O)C(=O)N(CCN(C)C)C1c1ccncc1 (stereo not drawn) | 1.11 |
| Oc1ccc(CN2CCN(Cc3ccccc3)CC2)c2cccnc12 | 1.36 |
| COc1ccccc1N1CCN(Cc2cc(Br)c(O)c3ncccc23)CC1 | 0.74 |
| Oc1ccc(CN2CCN(c3ccccc3)CC2)c2cccnc12 | 0.91 |
| Oc1ccc(CN2CCCCC2)c2cccnc12 | 0.69 |
| CCOc1ccc(C(=O)NCC(=O)OCc2c(F)cccc2Cl)cc1 | 1.18 |
| CCNC(=S)N(Cc1ccc(OC)cc1)C1CC(=O)N(c2ccc(OCC)cc2)C1=O (stereo not drawn) | 0.92 |
| NC(=S)Nc1ccccc1Br | 1 |
| Cc1ccc(/C=N/NC(=O)CN2CCN(Cc3ccccc3Cl)CC2)o1 | 0.97 |
| N#C/C(=N\Nc1ccc(Cl)cc1)C(=O)c1ccccc1 | 0.82 |
| Cc1c(N/C=C/C(=O)c2ccc(Cl)cc2)c(=O)n(-c2ccccc2)n1C | 1 |
| CCOC(=O)/C(C#N)=N/Nc1c(C)n(C)n(-c2ccccc2)c1=O | 1 |
| COC(=O)C(=NNc1c(C)n(C)n(-c2ccccc2)c1=O)C(=O)OC | 1 |
| Cc1c(NN=C(C#N)C#N)c(=O)n(-c2ccccc2)n1C | 0.98 |
| Cc1c(NC=C(C#N)C#N)c(=O)n(-c2ccccc2)n1C | 0.95 |
| O=C(c1cc2c(s1)CCCC2)N1CCN(S(=O)(=O)c2ccccc2C(F)(F)F)CC1 | 0.91 |
| CCC(C)/C(C)=N/NC(=O)c1cn(-c2ccccc2)nc1-c1ccccc1 (stereo not drawn) | 0.83 |
| O=C(O)CC(NC(=O)Cc1ccc([N+](=O)[O-])cc1)c1ccc2c(c1)OCO2 (stereo not drawn) | 1 |
| Cc1ccc(-c2cc3nc(-c4ccccc4)cc(N4CCC5(CC4)OCCO5)n3n2)cc1 | 0.98 |
| O=C(Nc1ccon1)c1cccc(C(F)(F)F)c1 | 0.98 |
| COc1c(O)cc2c(c1O)C(=O)CC(c1ccccc1)O2 (stereo not drawn) | 0.86 |
| C[C@@H]1Cc2c(O)c(O)cc(O)c2C(=O)O1 | 1.07 |

| Compound | fold induction |
| --- | --- |
| Cc1cc2cc(C(c3nnnn3Cc3ccco3)N3CCCCC3)c(=O)[nH]c2cc1C (stereo not drawn) | 0.99 |
| COc1ccc(OC)c(N2C(=O)CC(Cc3ccc(C)cc3)C2=O)c1 (stereo not drawn) | 0.84 |
| N#C/C(C(=O)N1CCCCC1)=C1\Nc2ccccc2S1 | 0.81 |
| CC(=O)C1=C(c2ccc(Br)cc2)C(=O)c2ccccc2C1=O | 0.86 |
| COC1=C(c2ccccc2)C(=O)c2ccccc2C1=O | 1.01 |
| COc1ccc(C/C(O)=C(\C#N)c2nc3ccccc3[nH]2)cc1OC | 1.12 |
| O=C(CC1(O)C(=O)Nc2ccccc21)c1ccc(-n2cnnn2)cc1 (stereo not drawn) | 1.11 |
| CC1CCCC(NC(=O)c2ccc3c(=O)n(CC4CCCO4)c(=O)[nH]c3c2)C1C (stereo not drawn) | 1.02 |
| CCC(=O)/C=C1/Sc2ccccc2N1CC | 0.79 |
| CCOC(=O)/C(=C/C=C1\Sc2ccccc2N1CC)C(C)=O | 0.99 |
| COC(=O)c1ccccc1NC(=O)Cn1ccnc1 | 1.02 |
| CC(=O)NC(c1ccco1)c1ccc2cccnc2c1O (stereo not drawn) | 0.91 |
| CCC(=O)NC(c1cccs1)c1ccc2cccnc2c1O (stereo not drawn) | 0.88 |
| O=[N+]([O-])c1ccc(O)c2ncccc12 | 1.17 |
| CCCC(=O)NC(c1ccco1)c1c(O)ccc2ccccc12 (stereo not drawn) | 0.99 |
| CCCC(=O)NC(c1ccco1)c1cc(Cl)c2cccnc2c1O (stereo not drawn) | 0.7 |
| CC(C)CC(=O)NC(c1cccs1)c1ccc2cccnc2c1O (stereo not drawn) | 0.99 |
| O=C1CNC(=O)N1CC(=O)N1CCCc2ccccc21 | 1.04 |
| COc1ccc(C)cc1S(=O)(=O)Nc1cc(Cl)ccc1Cl | 0.94 |
| OC(COc1ccc2ccccc2c1)CN1CCN(c2ccc(F)cc2)CC1 (stereo not drawn) | 0.93 |
| COc1ccc(/C=C2\Sc3ccc(C(=O)NCc4cccnc4)cc3N(C)C2=O)cc1OC | 1.1 |
| c1csc(-c2nnc(N3CCOCC3)c3ccccc23)c1 | 1.39 |
| Cc1c(Nc2ccc(C=O)cc2)c(=O)n(-c2ccccc2)n1C | 1.09 |
| Clc1ccc(-c2n[nH]c3c2CCC3)cc1Cl | 0.777 |
| CCC(=O)NNc1ncnc2c1cnn2C | 1.06 |

| Compound | fold induction |
| --- | --- |
| CCOc1ccc(Oc2ccc(S(=O)(=O)N3CCOCC3)cc2N)cc1 | 1.12 |
| CCc1nnc(NC(=O)CCC(=O)N2CCN(CCOc3ccc(C)cc3)CC2)s1 | 0.907 |
| COc1ccc(NC(=S)NNc2ccc([N+](=O)[O-])cc2S(=O)(=O)Nc2ccc(C)cc2C)cc1 | 1.25 |
| Cc1ccc(NC(=S)NNc2ccc([N+](=O)[O-])cc2S(=O)(=O)Nc2ccccc2C(=O)O)cc1C | 1.09 |
| O=C(O)CCc1nn2c3ccccc3nc2n(CCN2CCCCC2)c1=O | 1.09 |
| COc1cc2c(cc1NC(=O)C(C)OC(=O)/C=C/c1ccc(OC(F)F)cc1)oc1ccccc12 (stereo not drawn) | 1.12 |
| Cc1cc(/C=N/NC(=O)c2ccccc2F)c(C)n1-c1ccccc1 | 1.02 |
| COc1ccc(/C=N/NC(=O)c2cc(C)n(-c3ccccc3)c2C)cc1OC | 0.99 |
| Cc1ccc(CCCOC(=O)C[N+]2(C)CCOCC2)cc1 | 1.14 |
| Cc1c(S(=O)(=O)N2CCN(C(c3ccccc3)c3ccccc3)CC2)c(=O)n(C)c(=O)n1C | 1.25 |
| CN1/C(=C\C=C2/SC(=S)NC2=O)C(C)(C)c2ccccc21 | 1.04 |
| CN1/C(=C\C=O)C(C)(C)c2ccccc21 | 1.07 |
| CC(C)n1c(SCC(=O)c2ccc3c(c2)OCCO3)nc2c1c(=O)n(C)c(=O)n2C | 1.06 |
| O=[N+]([O-])c1cccc(/C=N/Nc2nc(NCc3ccccc3)nc(N3CCOCC3)n2)c1 | 1.03 |
| O=[N+]([O-])c1ccc(/C=N/Nc2nc(NCc3ccccc3)nc(N3CCOCC3)n2)cc1 | 1.08 |
| CCCCN1C(=O)C2C(c3ccc(OC)cc3O)NC(CC(C)C)(C(=O)O)C2C1=O (stereo not drawn) | 0.99 |
| CCCC(=O)NC(c1ccc(OC)c(OC)c1)c1cc(Cl)c2cccnc2c1O (stereo not drawn) | 1.13 |
| CCCC(=O)NC(c1ccc2c(c1)OCO2)c1cc(Cl)c2cccnc2c1O (stereo not drawn) | 1.12 |
| COc1ccc(C(NC(=O)c2cccnc2)c2cc(Cl)c3cccnc3c2O)cc1OC (stereo not drawn) | 0.98 |
| CCCC(=O)NC(c1ccc(OC)cc1)c1ccc2cccnc2c1O (stereo not drawn) | 0.96 |
| O=C(CS(=O)(=O)c1c[nH]c2ccccc12)N1CCCCCC1 | 1.02 |
| CC(=NC1CC1)c1c(-c2ccccc2)[nH]n(-c2nc3ccccc3s2)c1=O | 0.93 |
| CCCc1cc(=O)n(-c2nc3ccccc3s2)[nH]1 | 1 |
| Cc1ccc(S(=O)(=O)NCC(=O)OCc2ccccc2)cc1 | 0.97 |
| COc1ccc(CN2C(=O)[C@H]3Cc4c([nH]c5ccccc45)C(C)(C)N3C2=O)cc1 | 0.81 |

| Compound | fold induction |
| --- | --- |
| CC(C)C(=O)NC(c1ccccc1)c1cc([N+](=O)[O-])c2cccnc2c1O (stereo not drawn) | 0.98 |
| CCC(=O)NC(/C=C/c1ccccc1)c1cc([N+](=O)[O-])c2cccnc2c1O (stereo not drawn) | 1.36 |
| O=[N+]([O-])c1cc(Cl)c(O)c2ncccc12 | 1.15 |
| O=[N+]([O-])c1cc(Cl)c2cccnc2c1O | 0.89 |
| O=C(NNC(=O)c1cccnc1)Nc1cccc(Cl)c1Cl | 0.89 |
| Cc1cnccc1CN(C)Cc1nc(Cc2ccccc2Cl)no1 | 0.85 |
| CCC1(C(=O)O)NC(c2cccc(OC)c2O)C2C(=O)N(c3ccccc3)C(=O)C21 (stereo not drawn) | 1.01 |
| Cc1cc(C)n2nc(-c3sccc3-n3c(C)ccc3C)cc2n1 | 1.01 |
| COc1ccc(CN2C3CCCC2CC(NC(=O)Nc2cccc(C)c2)C3)cc1 (stereo not drawn) | 0.96 |
| Cc1oc2c(c1C(=O)O)C(=O)c1ccccc1C2=O | 1.01 |
| Cc1ccc(C(=O)c2c(C)oc3c2C(=O)C(=O)c2ccccc2-3)cc1 | 1.18 |
| C=CCn1c(C)cc(C(=O)COc2ncnc3sccc23)c1C | 0.88 |
| COc1ccccc1N(CN1C(=O)c2ccccc2C1=O)C(=O)c1cccc(C)c1 | 0.82 |
| O=C(CCCn1nnc2ccccc2c1=O)N[C@H](C(=O)O)c1ccccc1 | 1.02 |
| O=C(O)c1cccc(NC(=S)N/N=C/c2cccc(O)c2)c1 | 1.03 |
| O=C(O)c1cccc(NC(=S)N/N=C/c2cccnc2)c1 | 0.98 |
| COc1c(Cl)cc(Cl)cc1C(=O)n1nc(C)cc1C | 0.88 |
| CCOC(=O)c1ccc(NNC(=O)CC)c([N+](=O)[O-])c1 | 1.03 |
| CNc1nc2c(c(=O)[nH]c(=O)n2C)n1CCOC | 1.02 |
| O=C1NC(=O)/C(=C/c2ccc(N3CCOCC3)o2)N1 | 1.01 |
| O=C1NC(=O)/C(=C\c2ccc(N3CCOCC3)o2)N1 | 0.97 |
| COc1ccccc1C(CC(=O)N1CCCC1)c1ccc2c(c1)OCO2 (stereo not drawn) | 0.99 |
| NNC(=O)CCc1c[nH]c2ccccc12 | 0.93 |
